Screen size: about 330,000 compounds; about 1,900 (0.58%) were called active. Inconclusive results (about 4%) are left out. Only a sample is shown. Entries with a potency or affinity are not part of this list. Values without a mark were called inactive. Rule as the data show it: inconclusive = inhibition above about 70% without an active follow-up result; inactive = below that. Where a SMILES comes first, the peptide text is derived from it. [ ]: non-standard residue; d: D form. The star is where a group is joined. ξ: configuration not given here. Cbz = O=C(OCc1ccccc1)*; ξS = NC(CO)C(=O)O

The term inhibition denotes the relative decrease from the control value, in per cent.

The test in a line: M. tuberculosis growth inhibition, HTS (AID 449762).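 Also: bacterial growth assessed after seven days of incubation.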 The settings on record: M. tuberculosis H37Rv growth inhibition, 7H9 media; at 25 µM; hits give high values.
Turning to `CCOC(=O)C1CCN(S(=O)(=O)c2ccc(-c3cc(C(F)(F)F)n(C)n3)s2)CC1`, the inhibition is -4.16%.

In the case of `Cc1cnc(C(=O)Nc2cccc3ncccc23)cn1`, the inhibition was -2.6%.

On to `Cc1c(C)c(C)c(CO/N=C/c2cccs2)c(C)c1C`, for which the inhibition is -0.39%.

Take `COc1cc(NCCCCCCCN)c2ncccc2c1`: the inhibition is 7.02%. On to `COc1cc(NC(C)CCCN)c2ncccc2c1Oc1ccccc1` (stereo unspecified), for which the inhibition is -3.95%. The result for `CCCCC(=O)Nc1cccc(-c2nn3c(C)nnc3s2)c1` reads 8.49%; that for `O=C1NN(c2cccc(Br)c2)C(=O)/C1=C\c1ccc(O)cc1`, 1.89%; that for `Cc1cc(/C=C2/C(=O)NN(c3ccccc3)C2=O)c(C)n1-c1ccc(O)cc1`, 5.28%.

As to `CN(CC1COc2ccccc2O1)C(=S)NC1CCCCC1` (stereo unspecified), the inhibition was -4.56%. Regarding `Cc1nn(Cc2ccc(C(=O)NN)o2)c(C)c1Cl`, the inhibition was -6.65%.

`Cc1ccc(CNC(=O)c2ccc(Cn3nc(C)c(Cl)c3C)o2)cc1`: the inhibition is -10.1%. Regarding `Cc1c(Cl)c([N+](=O)[O-])nn1Cc1ccc(C(=O)N/N=C\c2ccccn2)o1`, the inhibition is 0.01%. On to `COc1cc(/C=N\NC(=O)c2ccc(Cn3nc([N+](=O)[O-])c(Cl)c3C)o2)ccc1O`, for which the inhibition is -5.71%. In the case of `COc1ccc(NC(=O)C(C)N(C)Cc2ccc3ccccc3c2)cc1` (stereo unspecified), the inhibition is 0.65%. Take `NC(N)=NCCCC(NC(=O)c1ccccc1)C(=O)Nc1ccc2ccccc2c1` (stereo unspecified): the inhibition was 69.1%.

For the compound `O=C(CSc1ccc2nnc(-c3ccc(F)cc3)n2n1)NCc1ccco1`, the inhibition was -4.01%. Turning to `CC1(C)C([N+](=O)[O-])C(c2ccc(Cl)cc2)NC(c2ccc(Cl)cc2)C1[N+](=O)[O-]` (stereo unspecified), the inhibition is 61.2%. Regarding `CCOc1ccc(NC(=O)CSc2ccc3nnc(-c4cccnc4)n3n2)cc1`, the inhibition is -11.5%. The result for `O=C(Cc1ccccc1)NNC(=O)Nc1ccc(Cl)c(Cl)c1` reads 9.99%; that for `CCN(CC)C(=S)Nc1ccc(Cl)c(Cl)c1`, 7.74%. Under `Cc1ccc2nc(CSc3nnc(-c4ccncc4)n3C)cc(=O)n2c1` stands -4.97%; under `CCc1nc(SCc2nnc(-c3ccc(C)cc3)o2)c2c(C)c(C)sc2n1`, -15.8%. `O=C1NCC(c2ccccc2)C1C(=O)N/N=C/c1ccc(Cl)s1` (stereo unspecified): the inhibition was -0.33%. Under `O=C1NCC(c2ccccc2)C1C(=O)N/N=C\c1ccc(-c2cccc(Cl)c2Cl)o1` (stereo unspecified) stands 24.5%; under `COCCNC(=O)C1CC2Cn3c(nc4cc(Cl)c(Cl)cc43)C2N1C` (stereo unspecified), 2.07%. Under `O=C(NCC1CCCO1)c1cc([N+](=O)[O-])ccc1N1CCC(Cc2ccccc2)CC1` (stereo unspecified) stands 32.2%; under `CCNC(=O)C(Cc1ccccc1)NC(=O)OCc1ccccc1` (stereo unspecified), -4.3%; under `CCOC(=O)CNC(=O)C(CO)NC(=O)OCc1ccccc1` (stereo unspecified) (Cbz-[ξS]-Gly-OEt), 5.25%.

For the compound `COc1cc(OC)cc(C(=O)N[C@H](C(=O)Nc2ccc(NC(C)=O)cc2)C(C)C)c1`, the inhibition was -0.98%.

`O=c1c(Cc2ccccc2)c(O)ccn1Cc1ccc2c(c1)OCO2`: the inhibition was 3.04%. `O=C(Nc1cc(=O)[nH]c2nc(-c3ccccc3)nn12)c1ccc(Cl)cc1`: the inhibition was -2.49%. Under `O=C(Nc1cc(=O)[nH]c2ncnn12)c1ccco1` stands -17.4%; under `COCCN(C(=O)COC(=O)/C=C/c1ccc(C)o1)c1c(N)n(Cc2ccccc2)c(=O)[nH]c1=O`, -11.7%.

Turning to `COc1ccccc1N1CCN(C(=O)C2CC=CCC2C(=O)O)CC1` (stereo unspecified), the inhibition is -1.32%. For the compound `COc1cccc2c1OCC(C(=O)O)C2` (stereo unspecified), the inhibition was -0.01%. With `Cc1ccc(C)c(NC(=S)N(C)C)c1`, the inhibition is 1.85%.

Turning to `Cc1ccc(C)c(NNC(=O)C(=O)NNc2cc(C)ccc2C)c1`, the inhibition is 52.8%.

On to `O=C(Nc1cccc(S(=O)(=O)N2CCCCC2)c1)c1ccc2ncsc2c1`, for which the inhibition was -3.33%. For `CC(=O)c1cccc(NC(=O)c2ccc(S(=O)(=O)N3CCCCC3)cc2)c1`, the inhibition is -2.95%. Regarding `COc1ccc(N(C(=O)Cn2cnc3ccccc32)C(C(=O)NC2CCCCC2)c2ccccc2)cc1` (stereo unspecified), the inhibition was 0.85%. Take `COc1ccc(NS(=O)(=O)c2cccc(NC(=O)CNC(C)=O)c2)cc1`: the inhibition is 3.07%. Turning to `CN1C(=O)Cn2c1nc1ccccc12`, the inhibition was 6.02%. As for `Cc1ccc(C(O)c2nc3ccccc3n2C)cc1` (stereo unspecified), the inhibition was 6.67%.

For `Cc1cccc(C)c1NC(=S)N(CCN(C)C)C(C)c1ccccn1` (stereo unspecified), the inhibition is -5.58%. Under `CN(Cc1cccs1)C(=O)CCc1c[nH]c2ccccc12` stands 4.68%; under `COC(=O)c1ccc(CSc2nc(C(F)F)cc(C)c2C#N)o1`, -2.24%; under `COC(=O)c1ccc(CSc2ncnc3ccccc23)o1`, -4.26%. With `O=C(NNc1ncnc2ccccc12)c1cccc(Cl)c1`, the inhibition is -0.01%.

Consider `CN(Cc1cccc(F)c1)C(=O)c1cccc(S(=O)(=O)N2CCN(Cc3ccccc3)CC2)c1`, for which the inhibition was -18.2%. `Cc1ccc(CNC(=O)c2ccc(NC(=O)C3=CSCCO3)cc2)cc1`: the inhibition was -1.39%.

On to `O=C(Nc1ccc(C(=O)NCc2ccc(F)cc2)cc1)C1=CSCCO1`, for which the inhibition was -4.67%. Turning to `Cc1nc(-c2ccc(Cl)cc2)sc1C1(C)CC(c2ccc(Cl)cc2)=NO1` (stereo unspecified), the inhibition is 0.85%. The result for `Cc1nc(-c2ccccc2)sc1C1(C)CC(c2ccc(C#N)cc2)=NO1` (stereo unspecified) reads -2.7%; that for `c1ccc(-c2cc3ccccc3cn2)cc1`, 12.7%; that for `Cc1cnc(NC2=NCCC2)s1`, 4.98%. Under `CCCNC(=O)c1ccc(COc2ccc(C(C)(C)C)cc2)o1` stands 1.87%.

`COc1ccccc1NC(=O)c1nn(-c2ccccc2)ccc1=O`: the inhibition is 5.5%.

As for `CN(CC(=O)NC(=O)NCc1ccco1)Cc1nc2ccccc2c(=O)[nH]1`, the inhibition was -5.09%. Regarding `O=C(OC(C(=O)NCc1ccc2c(c1)OCO2)c1ccccc1F)c1ccco1` (stereo unspecified), the inhibition is 2.01%.

In the case of `C/C(CC(=O)Nc1ccc2c(c1)OCCO2)=N\NC(=O)c1ccccc1Cl`, the inhibition was 5.1%.

On to `COc1ccccc1C(=O)N/N=C(\C)CC(=O)Nc1ccc2c(c1)OCCO2`, for which the inhibition was 1.17%. As to `CC(C)(C)c1ccc(C(=O)NCCCNC(=O)c2ccccn2)cc1`, the inhibition is 8.46%.

As to `COC(=O)c1c(NC(=O)CCC(=O)O)sc2c1CCCCC2`, the inhibition was 19.9%. Take `COc1ccc(OC)c(Nc2nc(N)c([N+](=O)[O-])c(NC3CCCCC3)n2)c1`: the inhibition was -3.37%. The result for `Nc1nc(Nc2ccccc2)nc(NC2CCCCC2)c1[N+](=O)[O-]` reads 29.1%; that for `COc1ccc(OC)c(S(=O)(=O)N2CCN(C(=O)CCc3ccccc3)CC2)c1`, -9.07%; that for `CC12CCC(C/C1=N\N=C1\NC(=O)/C(=C\c3cccc(Br)c3)S1)C2(C)C` (stereo unspecified), 21.6%. Turning to `Cc1cccc(C(=O)O/N=C2/CC3CCC2(C)C3(C)C)c1` (stereo unspecified), the inhibition was 5.89%. Take `COc1ccc(CC(=O)O/N=C(\N)Cc2ccc(OC)c(OC)c2)cc1`: the inhibition is 2.93%. As to `O=C1c2ccccc2CN1C(CO)Cc1ccccc1` (stereo unspecified), the inhibition is -7.4%. `COCCNC(=S)N/N=C(\C)CCc1ccc2c(c1)OCO2`: the inhibition is 8.49%. The result for `C/C(CCc1ccc2c(c1)OCO2)=N\NC(=O)c1ccccc1` reads 1.21%. `O=C(N/N=C/c1ccccc1OC(=O)N1CCOCC1)c1cccs1`: the inhibition was 25.5%. As to `COc1ccc(NS(=O)(=O)c2cccc(C(=O)Nc3cccc(C(=O)O)c3)c2)cc1`, the inhibition was -7.77%. `COc1cc(/C=N/NC(=O)COc2ccccc2C)ccc1OC(=O)c1cccs1`: the inhibition was -7.68%. `CCOc1cc(/C=N/NC(=O)COc2ccc(C)cc2)ccc1OC(=O)c1cccs1`: the inhibition was 8.62%. Take `COC(=O)c1cc(S(=O)(=O)Nc2nn(C)c3ccccc23)oc1C`: the inhibition is 1.72%. Under `COCCN(C(=O)COC(=O)CSc1ccc2ccccc2c1)c1c(N)n(Cc2ccccc2)c(=O)[nH]c1=O` stands 0.46%; under `C=CCNC(=O)c1onc(CSc2ccncc2)c1C(=O)NCC=C`, -11.3%; under `Cc1ccc(S(=O)(=O)n2nc(C)c(S(=O)(=O)N3CCOCC3)c2C)cc1`, -4.96%.

In the case of `O=C(c1cnn2c(C(F)(F)F)cc(-c3ccccc3)nc12)N1CCCCC1c1cccnc1` (stereo unspecified), the inhibition is 61.7%. Turning to `Cc1ccc(-c2cc(C(F)(F)F)n3ncc(C(=O)N4CCCCC4c4cccnc4)c3n2)cc1` (stereo unspecified), the inhibition is -0.42%. For `C[C@]12c3[nH]c4ccccc4c3CCN1C(=O)C(CC(=O)NCC13CC4CC(CC(C4)C1)C3)C[C@@H]2C(=O)N1CCCCC1` (stereo partly specified), the inhibition is 21.5%. The result for `CC(C)N(C(=O)[C@H]1CC(CC(=O)NCC23CC4CC(CC(C4)C2)C3)C(=O)N2CCc3c([nH]c4ccccc34)[C@]12C)C(C)C` (stereo partly specified) reads 69.1%; that for `COc1cc([N+](=O)[O-])ccc1NC(=O)NCc1ccco1`, -4.54%; that for `COc1ccccc1CNC(=O)c1c(-c2ccccc2)nn(-c2ccccc2)c1C`, 6.07%. Consider `CC(=O)c1c(N2CCOCC2)[nH]c(-c2ccccc2)nc1=S`, for which the inhibition is 43.5%. Turning to `CC(=O)c1c(N2CCN(Cc3ccccc3)CC2)[nH]c(-c2ccccc2)nc1=S`, the inhibition was -2.96%.

Take `CC(C)[C@H](NC(=O)[C@@H]1Cc2ccccc2CN1C(=O)OC(C)(C)C)C(=O)NCc1ccco1`: the inhibition was 2.19%. For the compound `COc1ccc([N+](=O)[O-])cc1NS(=O)(=O)c1cccc(C(=O)OC2CCOC2=O)c1` (stereo unspecified), the inhibition is -6.35%. As to `O=C(NCCc1csc(-c2cccnc2)n1)c1ccccc1`, the inhibition is -11.6%.

The values are drawn from PubChem BioAssay AID449762 (Southern Research Specialized Biocontainment Screening …, 2010).
